Pf apPOL block: Pf-apPOL inhibitors, biochemical, fluorescence. Plasmodium falciparum apicoplast DNA polymerase (apPOL). Recombinant Pf-apPOL, molecular beacon fluorescence, 1.5 h. inhibition, % at 10 µM. 0.25% of 210,000 active
mHTT CaM bind: mutant huntingtin-calmodulin interaction inhibitors – biochemical, AlphaScreen, primary screen | P42858 | AlphaScreen His-mHTT/GST-CaM binding, luminescence | inhibition, % at 15 µM | 3.6% of 190,000 active | AID 1671202, 2021;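 also: 0% = both proteins with DMSO and 100% = one protein alone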
Target sequence (P42858 whole entry, looked up, stated change not applied): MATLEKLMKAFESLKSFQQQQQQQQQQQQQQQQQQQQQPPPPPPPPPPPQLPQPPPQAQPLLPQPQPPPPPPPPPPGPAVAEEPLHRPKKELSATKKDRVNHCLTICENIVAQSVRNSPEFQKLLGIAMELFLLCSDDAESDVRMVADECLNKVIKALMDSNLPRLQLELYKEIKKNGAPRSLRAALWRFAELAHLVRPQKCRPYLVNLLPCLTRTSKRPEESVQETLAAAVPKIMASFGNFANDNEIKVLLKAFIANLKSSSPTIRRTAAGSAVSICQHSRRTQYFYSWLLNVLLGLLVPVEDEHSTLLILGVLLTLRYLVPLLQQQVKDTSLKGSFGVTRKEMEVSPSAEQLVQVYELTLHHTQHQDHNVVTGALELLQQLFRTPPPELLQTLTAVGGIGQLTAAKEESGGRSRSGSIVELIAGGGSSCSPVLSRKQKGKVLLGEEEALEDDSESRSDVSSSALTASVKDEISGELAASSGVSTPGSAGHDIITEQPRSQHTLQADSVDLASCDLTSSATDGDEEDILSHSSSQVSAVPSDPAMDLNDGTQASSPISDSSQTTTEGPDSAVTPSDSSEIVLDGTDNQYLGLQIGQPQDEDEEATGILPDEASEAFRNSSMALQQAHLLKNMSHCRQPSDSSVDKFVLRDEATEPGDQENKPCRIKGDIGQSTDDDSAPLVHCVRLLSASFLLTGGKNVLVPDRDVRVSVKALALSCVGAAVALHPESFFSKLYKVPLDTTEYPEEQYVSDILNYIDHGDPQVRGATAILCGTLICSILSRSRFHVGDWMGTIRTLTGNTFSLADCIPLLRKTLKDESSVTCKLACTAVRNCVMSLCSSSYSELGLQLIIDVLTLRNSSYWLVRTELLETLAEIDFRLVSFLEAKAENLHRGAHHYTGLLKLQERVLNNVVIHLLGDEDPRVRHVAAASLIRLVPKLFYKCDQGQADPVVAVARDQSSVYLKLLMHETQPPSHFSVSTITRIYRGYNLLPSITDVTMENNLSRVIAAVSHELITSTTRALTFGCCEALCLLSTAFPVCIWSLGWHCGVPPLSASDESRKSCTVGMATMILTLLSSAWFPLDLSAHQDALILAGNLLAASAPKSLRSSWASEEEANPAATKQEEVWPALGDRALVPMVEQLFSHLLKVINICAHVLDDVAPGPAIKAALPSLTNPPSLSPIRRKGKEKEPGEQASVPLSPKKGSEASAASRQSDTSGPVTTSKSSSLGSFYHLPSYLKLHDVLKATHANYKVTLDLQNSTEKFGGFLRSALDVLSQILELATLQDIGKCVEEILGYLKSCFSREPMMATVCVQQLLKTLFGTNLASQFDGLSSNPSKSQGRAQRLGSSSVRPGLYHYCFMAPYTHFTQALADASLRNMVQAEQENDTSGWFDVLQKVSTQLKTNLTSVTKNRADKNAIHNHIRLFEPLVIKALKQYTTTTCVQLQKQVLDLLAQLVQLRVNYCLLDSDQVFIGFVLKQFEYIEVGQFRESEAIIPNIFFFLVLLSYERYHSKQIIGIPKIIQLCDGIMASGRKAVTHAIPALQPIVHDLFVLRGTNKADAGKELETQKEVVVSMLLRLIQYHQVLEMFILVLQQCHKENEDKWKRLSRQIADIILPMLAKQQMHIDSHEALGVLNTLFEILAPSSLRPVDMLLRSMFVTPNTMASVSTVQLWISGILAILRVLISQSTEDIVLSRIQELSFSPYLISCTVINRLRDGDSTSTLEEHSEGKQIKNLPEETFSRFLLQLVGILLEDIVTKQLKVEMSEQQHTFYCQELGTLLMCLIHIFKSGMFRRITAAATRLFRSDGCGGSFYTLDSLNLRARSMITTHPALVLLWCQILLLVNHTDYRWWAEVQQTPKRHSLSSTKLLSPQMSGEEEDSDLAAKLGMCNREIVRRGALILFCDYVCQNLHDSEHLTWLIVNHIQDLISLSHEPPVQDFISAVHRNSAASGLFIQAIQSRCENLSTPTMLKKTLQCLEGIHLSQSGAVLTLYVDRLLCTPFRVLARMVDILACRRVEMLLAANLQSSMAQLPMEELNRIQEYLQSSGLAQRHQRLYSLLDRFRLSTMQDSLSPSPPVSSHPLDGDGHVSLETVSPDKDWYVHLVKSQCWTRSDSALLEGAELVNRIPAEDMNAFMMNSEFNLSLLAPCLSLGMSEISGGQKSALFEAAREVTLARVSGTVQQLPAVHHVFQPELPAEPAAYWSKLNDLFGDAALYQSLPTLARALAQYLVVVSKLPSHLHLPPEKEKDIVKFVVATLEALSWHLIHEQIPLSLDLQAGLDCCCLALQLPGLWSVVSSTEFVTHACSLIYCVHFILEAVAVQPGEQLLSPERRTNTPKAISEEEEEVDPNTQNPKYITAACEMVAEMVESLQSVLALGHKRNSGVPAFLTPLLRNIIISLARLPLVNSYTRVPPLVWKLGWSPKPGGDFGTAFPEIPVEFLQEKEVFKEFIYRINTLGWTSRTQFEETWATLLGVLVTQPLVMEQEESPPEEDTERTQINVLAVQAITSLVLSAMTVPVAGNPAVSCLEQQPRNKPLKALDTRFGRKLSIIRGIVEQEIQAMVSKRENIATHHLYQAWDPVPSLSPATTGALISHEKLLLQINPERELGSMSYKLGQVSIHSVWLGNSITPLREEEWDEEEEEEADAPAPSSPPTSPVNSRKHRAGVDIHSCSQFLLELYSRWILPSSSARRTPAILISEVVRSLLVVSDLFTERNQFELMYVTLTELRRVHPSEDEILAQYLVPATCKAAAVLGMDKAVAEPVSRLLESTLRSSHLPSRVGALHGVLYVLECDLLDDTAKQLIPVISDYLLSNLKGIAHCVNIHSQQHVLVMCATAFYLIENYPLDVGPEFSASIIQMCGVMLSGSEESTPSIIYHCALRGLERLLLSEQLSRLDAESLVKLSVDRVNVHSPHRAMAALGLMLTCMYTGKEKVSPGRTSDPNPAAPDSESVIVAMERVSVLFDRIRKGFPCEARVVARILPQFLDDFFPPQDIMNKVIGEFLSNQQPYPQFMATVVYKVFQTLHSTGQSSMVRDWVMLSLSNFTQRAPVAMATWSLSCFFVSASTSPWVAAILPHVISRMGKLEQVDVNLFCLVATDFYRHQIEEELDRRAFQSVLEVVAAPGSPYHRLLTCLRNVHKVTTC
The depositor's hits bear a star; x = no result shown; ! = not active in a repeat. This is a sample that favours compounds with a hit; in the whole collection about 3.5% have one here. Rule as the data show it: active = inhibition above about 50%; inactive = the rest.

SMILES	Pf apPOL block	mHTT CaM bind
COc1cccc(CNC(=O)CN(C)S(=O)(=O)c2ccc3[nH]c4c(c3c2)CCCC4)c1	-2	36
COc1nn(C)cc1C(=O)Nc1nnc(C2CC(=O)N(c3ccccc3)C2)o1 (stereo unspecified)	-2	54*
Brc1ccc(SCCc2ccccn2)cc1	-3	-43
COc1cc(/C=C/c2ccc3cccc(O)c3n2)c(Cl)cc1O	-6	63*
CCCNC(=O)C1CCCN(c2nc3ncn(CC(=O)NC4CCCC4)c(=O)c3s2)C1 (stereo unspecified)	-1	0
c1cc2c(cc1CNc1ccc3c(c1)CCC3)OCO2	-3	72*
CCN(CC)CCNC(=O)C1CCN(c2nccnc2Sc2ccccc2)CC1	-6	1
O=C(Nc1nnc(CCS(=O)(=O)c2ccccc2)o1)C1COc2ccccc2O1 (stereo unspecified)	7	65*
CN(Cc1ccsc1)C(=O)c1cccc(C#N)c1	-2	3
COc1cc(-c2c(CCO)sc3ccccc23)cc(OC)c1OC	-13	97*
CCn1cnc2cc(NCc3ccc(N(C)C)cc3)ccc21	-5	14
O=C(O)CCCN1C(=O)C(=CC=Cc2ccccc2)SC1=S	-75	25
CC(C)CC(C(=O)Nc1cccc(Cl)c1)N1C(=O)c2ccccc2C1=O (stereo unspecified)	1	63*
Cc1ccc(C)c(NC(=O)CS(=O)(=O)c2cn(Cc3cccc(F)c3)c3ccccc23)c1	4	28
COC(=O)c1cnc2nc(C)ccc2c1Nc1ccccc1	-8	-3
COc1ccc(C2CC(O)(c3ccccc3)Oc3cc(OC)cc(OC)c32)cc1 (stereo unspecified)	-3	92*
O=S(=O)(c1ccccc1Br)N(Cc1ccccc1)CC(O)COCc1ccccc1 (stereo unspecified)	1	98*
O=C(c1ccc(Cl)cc1)N1CCCC(c2ccnc(-c3ccccc3)n2)C1 (stereo unspecified)	-6	4
CCc1cccc2c3c([nH]c12)CCC(NC(=O)C(C)CC)C3 (stereo unspecified)	26	42
CCOc1ccc(C2CC(=O)Nc3n[nH]c(-c4ccc(Cl)cc4)c32)cc1 (stereo unspecified)	-3	15
O=[N+]([O-])c1ccc(C2Nc3c(I)cccc3C3C=CCC32)cc1 (stereo unspecified)	4	49
CC1CCN(C(=O)CSc2cn(Cc3ccc(Cl)cc3)c3ccccc23)CC1	-4	91*
Cc1ncc(CO)c2cc(C(=O)Nc3ccc(F)cc3Cl)c(=N)oc12	-2	-5
Cc1ccccc1OCC(=O)N1CCCC2(C1)Nc1ccccc1NC2=NC(C)(C)C (stereo unspecified)	6	75*
COc1cc(S(=O)(=O)n2nnc3ccccc32)ccc1Cl	-9	88*!
SMILES	Pf apPOL block	mHTT CaM bind
COc1cc(C2C=C(c3cccc(Br)c3)Nc3ncnn32)cc(OC)c1OC (stereo unspecified)	-9	100*
CCN(CC)c1ccc(C2N(C(=O)c3ccccc3)CCN2S(=O)(=O)c2ccccc2)cc1 (stereo unspecified)	2	37
COc1cc(/C=C2\C(=O)Nc3ccc(Br)cc32)cc(Br)c1OC	-5	59*
CC(=O)Nc1ccc(SC[C@H](c2ccccc2)N2CCN(C)CCC2=O)cc1	-13	4
COc1ccc(-c2[nH]nc3c2C(c2ccc(C(F)(F)F)cc2)C(C#N)=C(N)O3)cc1OC (stereo unspecified)	1	100*
O=C(NCCCN1CCN(c2cccc(Cl)c2)CC1)C1CCN(c2ccncc2)CC1	7	95*
CCN1CCN(C(=O)CCC2CCCN(C(=O)Nc3cccc(F)c3)C2)CC1 (stereo unspecified)	-6	18
CC12CC(NC(=O)N1c1ccccc1C(F)(F)F)c1cc(Br)ccc1O2 (stereo unspecified)	0	1
COC1=CC2([N+](=O)[O-])CN(CC(=O)O)CC([N+](=O)[O-])(C1)C2 (stereo unspecified)	4	0
Cn1nc(-c2nc(-c3ccccc3)no2)c2c1CCN(C(=O)c1cccc(Cl)c1)C2	-6	8
CCC(Sc1nnc2c3ccccc3n(CC)c2n1)C(=O)Nc1ccc([N+](=O)[O-])cc1 (stereo unspecified)	2	9
O=Cc1ccc(-c2ccc(Cl)cc2)o1	-3	1
O=C(CN1C(=O)/C(=C/c2ccc(Cl)cc2)Sc2ccccc21)NCc1ccccn1	-2	54*
O=[N+]([O-])c1cccc(NCc2c(O)ccc3oc4c(c23)CCCC4)c1	9	97*
CCOc1ccc(C(=O)Nc2ccccc2C(F)(F)F)cc1Cl	-1	-1
Cc1noc(CNC(=O)C2CCN(S(=O)(=O)c3cc(C)c(Cl)cc3Cl)CC2)n1	-6	-6
Cc1ccc(C)c(CS(=O)(=O)N2CCC(CN3CCCCCC3)CC2)c1	-3	-2
COc1cccc(CNC(=O)N2CC(C(=O)NC3CC3)C3(CCOCC3)C2)c1 (stereo unspecified)	1	-1
CCCCS(=O)(=O)NC1=NCN(CC(=O)O)CN1	-6	-10
O=C(Cn1[nH]c2c(cnc3ccc(F)cc32)c1=O)Nc1ccccc1F	-1	2
COc1ccc(C2C=C(c3cccc(NC(C)=O)c3)Nc3ncnn32)c(OC)c1 (stereo unspecified)	83*	4
CC(=O)NC1=C(N2CCN(c3ccccc3)CC2)C(=O)c2ccccc2C1=O	-7	45
O=C(Nc1ccc2c(c1)CCCN2S(=O)(=O)c1cccs1)c1cccs1	-8	0
COc1ccccc1-c1noc(C2CCCN2C(=O)c2ccc(C#N)cc2)n1 (stereo unspecified)	0	4
Cc1c(C#N)sc2nc(-c3ccccc3)nc(N=CN(C)C)c12	-4	-4
SMILES	Pf apPOL block	mHTT CaM bind
CC(NC(=O)c1cc2c(=O)n3ccccc3nc2n(Cc2ccco2)c1=N)c1ccccc1 (stereo unspecified)	-2	51*
CC(=O)N1c2c(cc(Br)cc2S(=O)(=O)N2CCc3ccccc3C2)CC1C (stereo unspecified)	-3	58*
Cc1ccccc1C(=O)NC(N1CCCCC1)C(Cl)(Cl)Cl (stereo unspecified)	-9	-2
COc1ccc(CCNC(=O)c2cnn3c(C)c(Cc4cc(C)ccc4C)c(C)nc23)cc1OC	-6	53*
O=C(CC1CCN(S(=O)(=O)c2ccc(Cl)s2)CC1)NCC1CCCO1 (stereo unspecified)	-3	-10
Cc1cc2c(cc1C)-c1c(ssc1=Nc1ccc(S(N)(=O)=O)cc1)C(C)(C)N2	x	20
O=C(C[C@H]1C(=O)N(Cc2cccnc2)C[C@@H]1Cc1ccccc1)Nc1ccc(Br)cc1	-6	27
COc1ccc(Cl)cc1C(=O)Nc1cnc(N2CCCC2)nc1	-4	1
COc1ccc(-c2ccc(/C=C/c3cc(C(F)(F)F)[nH]c(=O)n3)o2)cc1Cl	7	99*
NS(=O)(=O)c1ccc(N2CCOCC2)c([N+](=O)[O-])c1	-12	x
COc1ccccc1OCC(O)CN1CCN(c2ccc(F)cc2)CC1 (stereo unspecified)	-10	-14
CC(=O)NC1C(O)OC(CO)C(O)C1O (stereo unspecified)	-16	x
O=C(c1ccccc1OCC1CCN(C(=O)C2CCCO2)CC1)N1CCCC1 (stereo unspecified)	5	14
CCOc1ccc(/C=C2/C(=O)ON=C2C)cc1Br	0	48
CCC(CC)C(=O)N1CCc2c(c(C(=O)NCc3ccc(Cl)cc3)nn2C)C1	-2	71*
O=C(Nc1ccccc1)c1cccc2c3c([nH]c12)CCCC3	-1	76*
COc1ccccc1NC(=O)c1ccc(N2CCNC(c3ccccc3)C2)nc1 (stereo unspecified)	1	32
OCCn1c(-c2ccc(F)cc2)csc1=Nc1cccc(Cl)c1	-2	98*
